Among the test systems are RPMI-8226 leukemia; OVCAR-8 ovarian; OVCAR-5 ovarian; OVCAR-4 ovarian; SK-OV-3 ovarian; IGROV1 ovarian; OVCAR-3 ovarian; HS 578T breast; NCI/ADR-RES ovarian; T-47D breast; BT-549 breast; MDA-MB-435 melanoma; SW-620 colon; MCF7 breast; HCT-116 colon; HCC-2998 colon; KM12 colon.
Holding throughout (test): NCI-60 one-dose screen, 48 h (100 = growth as untreated, 0 = no growth, -100 = all killed)
Holding throughout (conditions): 10 µM

The structures appear in SMILES notation. About 83,000 compounds went through this panel and 20% of them were active in at least one assay; those are over-represented in the sample as a whole.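 Treatment: one concentration, 48 hours, 96-well format. Scoring: percent growth, with anything below 10 considered active.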 A number with no mark means an inactive call. The source made the active and inactive calls.

Consider `COc1ccc(S(=O)(=O)NCCCNc2nccc(-c3c(-c4ccc(F)cc4)nc4sccn34)n2)cc1`, for which the growth in the test with RPMI-8226 leukemia was 47.8%; with OVCAR-8 ovarian, 41.9%; in the test on OVCAR-5 ovarian, 92.6%; in the test with OVCAR-4 ovarian, 77.3%; in the test on SK-OV-3 ovarian, 74.5%; in the test with IGROV1 ovarian, 30.2%. The growth in the test on OVCAR-3 ovarian was 74.9%; in the test on HS 578T breast, 83%; with NCI/ADR-RES ovarian it was 53.3%; in the test on T-47D breast, 24.2%; with BT-549 breast, 70.6%; in the test on MDA-MB-435 melanoma it was 27.9%. Also, the growth in the test with SW-620 colon was 74.8%; in the test with MCF7 breast, 33.6%; in the test with HCT-116 colon it was 42.1%; in the test with HCC-2998 colon, 65.5%; in the test with KM12 colon, 40.6%.
Consider `C=C1c2c(C)nn(-c3ccc(OC)cc3)c2N(C)C23C[C@@H]1C1(C)c4c(C)nn(-c5ccc(OC)cc5)c4N(C)C(C)(C[C@H]12)C3` (stereo partly drawn), for which the growth with RPMI-8226 leukemia was 4.67% (active); in the test on OVCAR-8 ovarian it was 31.8%; in the test on OVCAR-5 ovarian, 61.7%; in the test with OVCAR-4 ovarian, 28.1%; in the test on SK-OV-3 ovarian it was 60.2%; in the test with IGROV1 ovarian, 70.8%. Also, the growth in the test with OVCAR-3 ovarian is 24%; in the test on HS 578T breast it was 67.4%; in the test with NCI/ADR-RES ovarian it was 35%; with T-47D breast, 13.4%; with BT-549 breast, 32.9%; in the test on MDA-MB-435 melanoma it was 34%. The growth is 31.4% in the test with SW-620 colon; 20.8% with MCF7 breast; 16.7% in the test on HCT-116 colon; 34.9% in the test with HCC-2998 colon; 28.6% in the test with KM12 colon.
Take `COc1cccc(NC(=O)c2sc3nc4c(cc3c2N)C(O)CCC4)c1` (stereo not drawn): the growth in the test on RPMI-8226 leukemia was 7.49% (active); in the test with OVCAR-8 ovarian it was 17.5%; in the test on OVCAR-5 ovarian, 50.3%; in the test with OVCAR-4 ovarian it was 49.1%; in the test on SK-OV-3 ovarian, 24%; with IGROV1 ovarian, 27.7%. The growth in the test on OVCAR-3 ovarian was -34.6% (active); in the test with HS 578T breast, 29.7%; with NCI/ADR-RES ovarian, 8.86% (active); in the test with T-47D breast, 62.1%; with BT-549 breast, 44.4%; in the test with MDA-MB-435 melanoma it was -32.5% (active). The growth was 23.8% with SW-620 colon; 15.5% in the test on MCF7 breast; 12.3% in the test with HCT-116 colon; 19.6% with HCC-2998 colon; 16.7% in the test with KM12 colon.
As to `CCN(CC)CCC(=O)Nc1cccc2c1C(=O)c1c(c(O)c3ccccc3c1O)C2=O`, the growth is 33.2% in the test on RPMI-8226 leukemia; 45.3% in the test with OVCAR-8 ovarian; 80.9% in the test with OVCAR-5 ovarian; 60.2% with OVCAR-4 ovarian; 63.6% in the test on SK-OV-3 ovarian; 36.9% with IGROV1 ovarian. Also, the growth with OVCAR-3 ovarian is 64.8%; in the test with HS 578T breast it was 76.6%; in the test with NCI/ADR-RES ovarian, 46.9%; in the test with T-47D breast, 41.2%; with BT-549 breast it was 68.8%; in the test on MDA-MB-435 melanoma, 91.6%. In addition, the growth in the test on SW-620 colon is 43.8%; in the test on MCF7 breast, 30.3%; with HCT-116 colon, 44.9%; in the test with HCC-2998 colon, 80.9%; with KM12 colon, 56.9%.
For `CCCCCCN1CCN(Cc2ccc(N(CC)CC)cc2)C(=O)C1=O`, the growth in the test with RPMI-8226 leukemia was 4.35% (active); with OVCAR-8 ovarian, 28.3%; with OVCAR-5 ovarian, 58.8%; in the test with OVCAR-4 ovarian, 54.6%; with SK-OV-3 ovarian, 32.5%; with IGROV1 ovarian, 32.1%. Also, the growth was 5.54% (active) in the test with OVCAR-3 ovarian; 20.6% in the test with HS 578T breast; 0.986% (active) in the test on NCI/ADR-RES ovarian; 25.5% with T-47D breast; 68.1% in the test on BT-549 breast; -79.5% (active) with MDA-MB-435 melanoma. Also, the growth was 24% with SW-620 colon; 17.2% with MCF7 breast; 34.2% in the test with HCT-116 colon; 52% with HCC-2998 colon; 28.5% with KM12 colon.
Take `COc1cc(Cl)cc(-c2nn(-c3cccc(NC(=O)Nc4ccc(Cl)c(Cl)c4)c3)cc2-c2ccncc2)c1`: the growth in the test with RPMI-8226 leukemia is -4.44% (active); in the test on OVCAR-8 ovarian, 1.93% (active); in the test on OVCAR-5 ovarian, 37.8%; in the test on OVCAR-4 ovarian, 13.3%; in the test with SK-OV-3 ovarian, 14.2%; in the test with IGROV1 ovarian, 36.7%. Further, the growth in the test with OVCAR-3 ovarian is 4.12% (active); in the test on HS 578T breast, 28.5%; in the test with NCI/ADR-RES ovarian it was 8.59% (active); in the test with T-47D breast, 18.6%; in the test on BT-549 breast, 29.4%; in the test on MDA-MB-435 melanoma it was 0.46% (active). Moreover, the growth was 13.3% in the test with SW-620 colon; 4.66% (active) with MCF7 breast; 9.22% (active) in the test with HCT-116 colon; 26.7% with HCC-2998 colon; 14.3% in the test with KM12 colon.
As to `Cc1cc2c(C)c3cc(C)c(N)cc3nc2cc1N`, the growth in the test with RPMI-8226 leukemia is 0.782% (active); in the test with OVCAR-8 ovarian, -6.68% (active); in the test with OVCAR-5 ovarian it was 12.3%; with OVCAR-4 ovarian, -2.48% (active); in the test on SK-OV-3 ovarian it was 13.3%; with IGROV1 ovarian, -1.9% (active). In addition, the growth is 14.9% with OVCAR-3 ovarian; 15.6% with HS 578T breast; 69.2% with NCI/ADR-RES ovarian; -2.32% (active) in the test on T-47D breast; 57.8% with BT-549 breast; 12% in the test with MDA-MB-435 melanoma. Besides, the growth in the test with SW-620 colon was 4.58% (active); in the test on MCF7 breast, -4.55% (active); in the test with HCT-116 colon, -9.81% (active); with HCC-2998 colon, 28.3%; in the test with KM12 colon, 9.44% (active).
`CN(C)CCS(=O)(=O)CCN(C)C`: the growth with RPMI-8226 leukemia is 108%; in the test with OVCAR-8 ovarian it was 99.5%; in the test on OVCAR-5 ovarian, 105%; in the test on OVCAR-4 ovarian it was 120%; with SK-OV-3 ovarian, 98.8%; with IGROV1 ovarian, 119%. Further, the growth in the test with OVCAR-3 ovarian was 110%; in the test on HS 578T breast, 98.9%; with NCI/ADR-RES ovarian it was 105%; with T-47D breast it was 111%; with BT-549 breast, 101%; in the test on MDA-MB-435 melanoma, 116%. Also, the growth in the test with SW-620 colon was 94.5%; in the test on MCF7 breast, 107%; with HCT-116 colon, 96.9%; in the test with HCC-2998 colon, 102%; in the test on KM12 colon, 99.6%.
Regarding `Cc1ccc(NC(=O)Nc2nc3ccccc3s2)cc1NC(=O)Nc1nc2ccccc2s1`, the growth in the test with RPMI-8226 leukemia was 42.8%; in the test on OVCAR-8 ovarian, 50.4%; in the test on OVCAR-5 ovarian, 104%; with OVCAR-4 ovarian, 82.3%; with SK-OV-3 ovarian, 95.8%; with IGROV1 ovarian, 53.6%. The growth in the test on OVCAR-3 ovarian is 96.2%; in the test on HS 578T breast, 77.3%; with NCI/ADR-RES ovarian it was 91.7%; in the test on T-47D breast it was 80.6%; in the test on BT-549 breast, 104%; in the test with MDA-MB-435 melanoma, 97.1%. Also, the growth in the test on SW-620 colon was 102%; in the test on MCF7 breast, 64.6%; in the test on HCT-116 colon it was 84.9%; in the test with HCC-2998 colon, 93.4%; with KM12 colon, 88.2%.
